The list is not random: actives were taken first. Their share in the collection is about 2.7%.
KKLEB tox = CF airway cell cytotoxicity counter-screen; activity change (cytotoxicity), % at 5 µM; AID 602141; KKLEB CF airway cells viability, ATPlite luminescence, overnight; stronger effect = lower value; cells stimulated with P. aeruginosa culture filtrate; hit rate 0.36% among 360,000;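 active = corrected activity change at or below -50% at 5 µM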
Peg3 prom inh = Peg3 promoter activity inhibition. hit rate 1.7% among 360,000. HeLa PEG-Prom luciferase reporter, luminescence, overnight. AID 588405. inhibition, % at 20 µM;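 active = inhibition of at least 50% at 20 µM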
HIF-2a inh = blocks HIF-2a reporter activity | inhibition, % at 18.8 µM | hit rate 0.72% among 360,000 | 786-0 RCC cells HIF-2a reporter, luciferase luminescence, overnight;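 active = inhibition of the luminescence signal of 40% or more relative to plate controls, in a single-dose primary screen at 18.75 µM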
TRPM1 prom inh = reduces MITF-dependent TRPM1 promoter luciferase signal; SK-MEL-5 TRPM1 promoter luciferase, 24 h; inhibition, % at 12.5 µM; hit rate 0.83% among 330,000; AID 488899;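 active = mean inhibition across replicates of 60% or more, whatever share of single replicates reaches that level; inconclusive = some that reach 60%, reason not given; inactive = mean inhibition across replicates below 60%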
Shn3 inh set2 = inhibitors of Schnurri-3 3'UTR reporter in osteoblasts | Clone20 osteoblast Shn3 3'UTR firefly luciferase, 24 h | AID 588674 | inhibition, % at 12.5 µM | hit rate 0.52% among 360,000;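 active = mean inhibition of at least 75% with every replicate also reaching 75%; inconclusive = mean inhibition at least 75% but some replicate below; inactive = mean inhibition below 75%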;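 also: 0% = median of neutral control wells and 100% = pilot-screen positive control compound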
CF NFkB block = blocks PAF-induced NF-kB reporter in cystic fibrosis cells | KKLEB NF-kB-GFP reporter, GFP fluorescence overnight | inhibition, % at 5 µM | hit rate 0.86% among 360,000 | AID 588850;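 active = at least 50% inhibition at 5 µM, scaled per plate between neutral and stimulator controls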;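 also: PAF is a Pseudomonas aeruginosa culture filtrate used as stimulus; plate controls were PAF-stimulated DMSO wells for no effect and unstimulated DMSO wells for full effect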
Mdm2-MdmX confirm = Mdm2/MdmX (human) interaction inhibition, confirmed; shares compounds with HIF-2a inh; SaOS-2 split-luciferase Mdm2/MdmX complementation, luminescence; inhibition, % at 8 µM; hit rate 99% among 740;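 active = mean inhibition of the luminescence signal across two replicates at or above 26 percent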
Target sequence (O15151 whole entry, looked up): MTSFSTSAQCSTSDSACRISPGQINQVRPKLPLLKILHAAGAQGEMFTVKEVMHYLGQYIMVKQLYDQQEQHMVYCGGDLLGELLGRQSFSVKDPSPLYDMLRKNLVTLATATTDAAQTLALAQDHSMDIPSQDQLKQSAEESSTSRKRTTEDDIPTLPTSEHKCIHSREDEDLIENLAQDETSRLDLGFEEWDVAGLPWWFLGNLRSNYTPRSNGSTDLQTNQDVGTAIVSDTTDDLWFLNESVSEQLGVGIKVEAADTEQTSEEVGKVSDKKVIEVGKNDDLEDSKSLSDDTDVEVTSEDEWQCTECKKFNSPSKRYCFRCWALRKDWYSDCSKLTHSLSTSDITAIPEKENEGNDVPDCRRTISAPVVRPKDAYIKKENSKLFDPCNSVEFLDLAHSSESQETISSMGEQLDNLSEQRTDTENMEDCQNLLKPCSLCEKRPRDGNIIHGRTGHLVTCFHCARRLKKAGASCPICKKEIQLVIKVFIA
Target sequence (Q00987 whole entry, looked up): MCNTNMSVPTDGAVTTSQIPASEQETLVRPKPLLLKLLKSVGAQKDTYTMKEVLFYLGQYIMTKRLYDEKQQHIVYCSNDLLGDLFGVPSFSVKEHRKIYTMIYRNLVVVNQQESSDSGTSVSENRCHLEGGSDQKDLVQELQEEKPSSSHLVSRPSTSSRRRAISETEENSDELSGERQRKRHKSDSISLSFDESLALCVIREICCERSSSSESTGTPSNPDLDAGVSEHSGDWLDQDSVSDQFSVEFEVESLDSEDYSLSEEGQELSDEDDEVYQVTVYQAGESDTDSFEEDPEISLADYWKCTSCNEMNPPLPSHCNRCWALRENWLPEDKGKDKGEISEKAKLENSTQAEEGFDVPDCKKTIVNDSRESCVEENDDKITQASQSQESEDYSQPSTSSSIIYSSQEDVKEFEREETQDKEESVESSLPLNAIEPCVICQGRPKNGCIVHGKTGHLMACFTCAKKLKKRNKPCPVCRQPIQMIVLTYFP
HIF-2a conf = confirmation of HIF-2a inhibitors; hit rate 56% among 1,800; shares compounds with HIF-2a inh; inhibition, % at 18.8 µM; AID 651580; 786-0 RCC cells, HIF-2a luciferase reporter luminescence, overnight;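 active = mean inhibition across four replicates of at least 40 percent at the single tested concentration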
HIF-1a cs = counter-screen for HIF-2a inhibitors: HIF-1a inhibition in MiaPaCa-2 cells | inhibition, % at 18.8 µM | MiaPaCa-2 HIF-1a luciferase reporter, desferoxamine, overnight | AID 651589 | shares compounds with HIF-2a inh | hit rate 72% among 1,800;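 active = mean inhibition of the reporter signal across four replicates at the single tested dose of 50% or more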
Numbers without * were called inactive; ? = inconclusive; / = no result shown.

SMILES	KKLEB tox	Peg3 prom inh	HIF-2a inh	TRPM1 prom inh	Shn3 inh set2	CF NFkB block	HIF-2a conf	HIF-1a cs	others
C#CCOCCOCCOCCNc1nc(N2CCN(C(=O)[C@H](CCC(=O)O)n3cc(CN)nn3)CC2)nc(N2CCN(C(=O)[C@H](CCCN=C(N)N)n3cc(C(N)[C@@H](C)CC)nn3)CC2)n1 (some centres undefined)	11	-16	0	2	-3	3	/	/
C=C1CC(COc2cc(=O)oc3ccccc23)(c2ccccc2)OC1=O (centres undefined)	-104*	106*	90*	94*	97*	98*	57*	106*
COc1ccc(-c2oc3c(c2C#CC2(O)CCCCC2)C(OC(C)=O)CCC3)cc1 (centres undefined)	/	/	-18	/	/	/	/	/
O=C(NC(=S)Nc1ccccc1N1CCCC1)c1ccco1	-6	-18	76*	14	/	9	-8	7
Cc1ccnc(N/C=C(/NC(=O)c2ccccc2)C(=O)N/N=C\c2ccc(F)cc2)n1	2	16	66*	41	94*	-2	69*	88*
FC(F)(F)c1cccc(Sc2nc(-c3ccccc3)nnc2C(F)(F)F)c1	-1	36	44*	35	/	10	6	70*
Cc1ccc(S(=O)(=O)/N=C2/C=C(C3C(=O)CC(C)(C)CC3=O)C(=O)c3ccccc32)cc1	3	-133	-90	-42	-59	-2	/	/
O=S(=O)(c1ccc(F)c(F)c1F)N1CCN(c2ncnc3sccc23)CC1	-4	30	25	22	?	6	/	/
COCCN1CCn2c(nc3cc([N+](=O)[O-])ccc32)C1	-2	1	69*	11	9	-13	-32	2
c1ccc(CNc2nc(NCc3ccccc3)c3ccccc3n2)cc1	-19	104*	26	34	26	-28	/	/	Mdm2-MdmX confirm=103*
O=C(NCCN1CCOCC1)c1ccccc1OCc1ccccc1	4	1	3	-9	16	16	/	/
COc1ccc(CN2CCN(C(=O)Cn3nc(C(=O)O)c4ccccc4c3=O)CC2)cc1F	-2	15	6	-2	0	-2	/	/
CNc1ccc(Br)cc(C(=O)/C=C/c2ccc(OC)cc2OC)c1=O	0	-45	4	10	0	-2	/	/
COCCN(Cc1ccco1)C(=O)Cn1ncc2c(=O)oc3ccccc3c21	7	7	45*	-2	13	-12	-4	18
O=C1c2ccccc2C(=O)c2[nH]cnc21	2	-7	17	43	17	-26	/	/
N#Cc1ccc(NC(=O)Cn2cnc(S(=O)(=O)N3CCc4ccccc43)c2)cc1	7	2	19	13	1	-31	/	/
CC(C)(C)CC(=O)Nc1ccc(-c2cn3cccnc3n2)cc1	0	-249	-220	-81	-130	1	/	/
CCN(CC(=O)Nc1ccc(NC(C)=O)cc1)C(=O)/C=C/c1ccc(S(=O)(=O)N2CCCCCC2)cc1	-16	44	42*	-3	12	16	16	28
COc1ccc(CN2C(=O)C(C)Nc3ncnc(N4CCc5ccccc5C4)c32)cc1 (centres undefined)	-8	16	11	/	13	25	/	/
CCOCCCNC(=O)/C(C#N)=C/c1ccc(Cl)c([N+](=O)[O-])c1	8	105*	92*	89*	0	-2	22	102*
Cc1cccc(CNC(=O)C(C)n2nc(C)c3c(C)n(-c4ccccc4)nc3c2=O)c1 (centres undefined)	-8	20	22	11	1	-1	/	/
Cc1cc(F)ccc1S(=O)(=O)Nc1ccccc1C(=O)N1CCCC1	-12	7	15	2	-4	10	/	/
Cc1c(NC(=O)CSc2nnc3c4ccccc4n(CCc4ccccc4)c3n2)c(=O)n(-c2ccccc2)n1C	10	9	-29	-15	54	-20	/	/	Mdm2-MdmX confirm=101*
COc1ccc(C(=O)Cn2c(C(=O)/C=C/c3ccccc3)nc3ccccc32)cc1	-14	35	40*	35	102*	-4	3	102*
COC(=O)c1c(-c2ccccc2)csc1NC(=O)c1c(-c2ccccc2)noc1C	-10	15	-4	14	75	-13	/	/	Mdm2-MdmX confirm=99*
SMILES	KKLEB tox	Peg3 prom inh	HIF-2a inh	TRPM1 prom inh	Shn3 inh set2	CF NFkB block	HIF-2a conf	HIF-1a cs	others
CC(=O)[C@@]1(O)C(C)CC2C3C=C(C)C4=Cc5c(cnn5-c5ccccc5)C[C@]4(C)C3C(O)C[C@@]21C (some centres undefined)	9	64*	67*	1	55	88*	34	95*
Cn1nnnc1Sc1ncnc2scc(-c3cc4ccccc4o3)c12	-86*	100*	97*	100*	62	83*	96*	107*	Mdm2-MdmX confirm=103*
O=C(c1nn2c(C(F)(F)F)cc(-c3cccs3)nc2c1Br)N1CCCc2ccccc21	-19	49	1	0	19	35	/	/
CCOC(=O)c1ccc(-c2ccc(N3C(c4cccc(OC)c4)=Cc4ccc(F)cc4C3CC(C)=O)cc2)cc1F (centres undefined)	/	/	65*	/	/	/	26	27
C[C@@H]1CN([C@@H](C)CO)C(=O)CCCn2nncc2CO[C@H]1CN(C)C(=O)c1ccccc1	9	-8	0	/	-13	10	/	/
CCN(CC)CC(=O)c1ccc(-c2ccccc2)cc1	12	-7	46*	-3	13	-7	7	28
O=C(C(=Cc1ccc(F)cc1)c1ccccc1)c1ccc(O)cc1	-1	18	-18	-2	23	-19	/	/
Cc1ccc(-n2nc3c(=O)n(C(C)C(=O)NC4CC4)nc(C)c3c2C)cc1 (centres undefined)	4	1	12	1	-9	-4	/	/
Cc1ccccc1C(=O)N(Cc1cccs1)C1CCS(=O)(=O)C1 (centres undefined)	-16	5	6	0	-16	8	/	/
COCc1cc(=O)n2[nH]cc(-c3ccccc3)c2n1	-8	-44	-29	-9	-10	3	/	/
CCN(Cc1ccccc1)S(=O)(=O)c1ccc(C(=O)N(CCCN(C)C)c2nc3c(F)cccc3s2)cc1	-14	1	7	17	7	20	/	/
O=C1Nc2ccc(Br)cc2/C1=C/C(=O)c1ccc2c(c1)OCO2	-10	53*	45*	66*	97*	37	-33	95*
CC(=O)Nc1ccc(Sc2ccc([N+](=O)[O-])o2)cc1	-50*	97*	91*	95*	99*	90*	94*	103*
